# Laboratory results published in ChEMBL document CHEMBL3988442, “University of Dundee, Small-Polar-MMV Screening Library” (2021).
# For some of these results: Potency and affinity values are given separately.
# Columns and labels:
# Parameters in all cases: scale not given: direction of the effect not stated beside the values
# [1] = biological target: Protein translocase subunit SecA (Escherichia coli (strain K12)) (UniProt P10408); experiment: Assay to Identify E. coli SecA ATPase Inhibitors; assay type: functional; settings: 30 µM
# Protein translocase subunit SecA (Escherichia coli (strain K12)), sequence (P10408 whole entry): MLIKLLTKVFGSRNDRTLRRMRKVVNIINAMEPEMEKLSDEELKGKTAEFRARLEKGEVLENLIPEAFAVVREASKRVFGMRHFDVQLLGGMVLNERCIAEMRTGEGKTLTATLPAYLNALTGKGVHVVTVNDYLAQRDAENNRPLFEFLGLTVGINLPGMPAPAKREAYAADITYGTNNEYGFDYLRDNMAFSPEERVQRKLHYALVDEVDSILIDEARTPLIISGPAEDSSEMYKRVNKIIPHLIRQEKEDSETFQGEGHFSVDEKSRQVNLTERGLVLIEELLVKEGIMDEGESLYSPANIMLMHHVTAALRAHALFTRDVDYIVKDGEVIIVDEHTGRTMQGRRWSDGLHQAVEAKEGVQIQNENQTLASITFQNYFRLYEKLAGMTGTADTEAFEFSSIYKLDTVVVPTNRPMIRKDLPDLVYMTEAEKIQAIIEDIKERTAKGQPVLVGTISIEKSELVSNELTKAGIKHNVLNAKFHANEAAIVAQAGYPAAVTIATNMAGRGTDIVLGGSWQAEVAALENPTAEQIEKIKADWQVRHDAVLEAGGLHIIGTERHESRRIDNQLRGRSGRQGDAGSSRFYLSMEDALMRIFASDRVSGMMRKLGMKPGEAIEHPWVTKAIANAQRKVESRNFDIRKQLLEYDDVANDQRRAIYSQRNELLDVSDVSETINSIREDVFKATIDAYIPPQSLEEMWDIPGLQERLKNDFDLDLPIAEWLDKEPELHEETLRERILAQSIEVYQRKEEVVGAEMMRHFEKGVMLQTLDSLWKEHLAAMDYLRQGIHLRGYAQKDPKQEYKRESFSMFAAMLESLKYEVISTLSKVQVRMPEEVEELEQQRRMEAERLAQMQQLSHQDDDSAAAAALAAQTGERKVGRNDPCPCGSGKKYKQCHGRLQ
# [2] = biological target: T1, Ubiquitin-activating enzyme e1, putative (Leishmania donovani (strain BPK282A1)) (UniProt E9BSI1); experiment: Leishmania donovani Ubiquitin Activating Enzyme (LdE1); assay type: functional; settings: 30 µM
# T1 sequence (whole entry): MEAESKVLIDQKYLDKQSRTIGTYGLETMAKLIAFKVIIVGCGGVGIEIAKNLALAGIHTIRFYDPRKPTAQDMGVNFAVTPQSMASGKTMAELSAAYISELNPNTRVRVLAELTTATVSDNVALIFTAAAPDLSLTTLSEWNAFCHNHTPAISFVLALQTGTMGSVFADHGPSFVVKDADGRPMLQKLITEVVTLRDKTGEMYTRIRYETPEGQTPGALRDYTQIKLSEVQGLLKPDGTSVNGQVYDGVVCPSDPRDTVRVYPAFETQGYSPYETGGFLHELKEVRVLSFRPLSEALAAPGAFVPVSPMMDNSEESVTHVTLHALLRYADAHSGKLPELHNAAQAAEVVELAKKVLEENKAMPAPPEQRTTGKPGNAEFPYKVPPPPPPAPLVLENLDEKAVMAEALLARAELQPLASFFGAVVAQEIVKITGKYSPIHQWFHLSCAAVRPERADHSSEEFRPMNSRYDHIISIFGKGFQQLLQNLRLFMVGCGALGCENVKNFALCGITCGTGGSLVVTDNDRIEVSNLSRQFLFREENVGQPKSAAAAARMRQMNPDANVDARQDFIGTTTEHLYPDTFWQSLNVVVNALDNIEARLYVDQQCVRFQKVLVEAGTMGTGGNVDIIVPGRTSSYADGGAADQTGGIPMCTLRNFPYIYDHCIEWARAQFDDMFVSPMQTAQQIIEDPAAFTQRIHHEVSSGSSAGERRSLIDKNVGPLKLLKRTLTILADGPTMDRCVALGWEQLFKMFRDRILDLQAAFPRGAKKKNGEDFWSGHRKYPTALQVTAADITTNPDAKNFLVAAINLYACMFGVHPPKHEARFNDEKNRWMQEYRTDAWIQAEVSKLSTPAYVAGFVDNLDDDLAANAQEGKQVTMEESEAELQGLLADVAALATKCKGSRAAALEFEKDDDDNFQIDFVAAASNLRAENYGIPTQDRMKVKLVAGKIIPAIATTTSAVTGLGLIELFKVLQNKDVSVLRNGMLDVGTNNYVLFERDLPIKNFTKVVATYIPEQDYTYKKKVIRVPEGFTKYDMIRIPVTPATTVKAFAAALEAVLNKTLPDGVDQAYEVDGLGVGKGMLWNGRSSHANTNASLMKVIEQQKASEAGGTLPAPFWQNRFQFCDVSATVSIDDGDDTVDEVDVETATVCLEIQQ
# [3] = biological target: AMP-activated protein kinase, AMPK (Homo sapiens) (UniProt P54646+O43741+P54619+Q9UGJ0+Q9Y478+Q13131+Q9UGI9); experiment: AMP-dependent Kinase enzyme assay. An in vitro enzyme assay that detects ADP turnover that is directly proportional to AMPK activity. This uses naive AMPK that is activated during the assay with MK-8722; assay type: functional; settings: 30 µM
# [4] = biological target: Sialic acid-binding Ig-like lectin 9 (Homo sapiens) (UniProt Q9Y336); experiment: Hs-Siglec9 ALPHAscreen SOP 20170721; settings: 10 µM
# Sialic acid-binding Ig-like lectin 9 (Homo sapiens), sequence (Q9Y336 whole entry): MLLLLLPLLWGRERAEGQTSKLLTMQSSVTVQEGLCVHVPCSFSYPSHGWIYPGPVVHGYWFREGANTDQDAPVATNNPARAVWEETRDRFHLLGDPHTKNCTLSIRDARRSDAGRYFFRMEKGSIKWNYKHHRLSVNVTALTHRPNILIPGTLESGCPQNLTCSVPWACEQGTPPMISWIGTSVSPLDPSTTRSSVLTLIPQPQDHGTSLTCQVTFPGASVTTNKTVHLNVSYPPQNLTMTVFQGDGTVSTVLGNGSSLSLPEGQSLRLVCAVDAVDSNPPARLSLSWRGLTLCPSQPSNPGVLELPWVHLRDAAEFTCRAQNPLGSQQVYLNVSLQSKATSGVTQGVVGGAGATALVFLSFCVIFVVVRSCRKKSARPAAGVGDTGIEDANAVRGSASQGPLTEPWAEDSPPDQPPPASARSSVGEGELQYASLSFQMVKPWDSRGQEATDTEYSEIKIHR
# Trypanosoma cruzi = experiment: Trypanosoma cruzi phosphomannomutase and mannose-1-phosphate guanylyltransferase assay; assay type: functional; settings: 10 µM
# [5] = biological target: T2, Arginase-2, mitochondrial (Homo sapiens) (UniProt P78540); experiment: in vitro enzyme assay to detect the production of urea directly proportional to the activity of Arginase II; assay type: functional; settings: 33.3 µM; note: in the data most compounds retested in dose-response had high values
# T2 sequence (whole entry): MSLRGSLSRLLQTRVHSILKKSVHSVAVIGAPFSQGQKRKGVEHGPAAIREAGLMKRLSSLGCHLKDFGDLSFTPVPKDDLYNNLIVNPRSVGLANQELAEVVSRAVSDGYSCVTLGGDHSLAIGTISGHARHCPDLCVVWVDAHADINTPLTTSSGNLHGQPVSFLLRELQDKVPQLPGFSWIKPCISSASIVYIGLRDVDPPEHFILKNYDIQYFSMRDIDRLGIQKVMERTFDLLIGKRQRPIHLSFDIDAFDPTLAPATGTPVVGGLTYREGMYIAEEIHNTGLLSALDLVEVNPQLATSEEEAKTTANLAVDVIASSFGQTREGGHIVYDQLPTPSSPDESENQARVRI
# [6] = biological target: T3, Proteasome subunit beta (Trypanosoma cruzi) (UniProt O96673); experiment: Trypanosoma cruzi proteasome chymotrypsin-like activity (TcProtChymo) assay.; note: in the data most compounds retested in dose-response had high values; assay type: functional; settings: 9.37 µM
# T3 sequence (whole entry): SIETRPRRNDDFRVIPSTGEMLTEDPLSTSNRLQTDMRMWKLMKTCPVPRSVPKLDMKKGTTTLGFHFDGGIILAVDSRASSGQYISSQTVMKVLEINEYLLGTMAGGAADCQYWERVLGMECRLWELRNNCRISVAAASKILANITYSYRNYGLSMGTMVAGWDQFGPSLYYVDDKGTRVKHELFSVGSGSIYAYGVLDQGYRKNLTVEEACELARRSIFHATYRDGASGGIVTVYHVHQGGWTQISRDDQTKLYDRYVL
# Homo sapiens = species on record: Homo sapiens; experiment: To identify inhibition of the IFN signalling (Jak-Stat) pathway via expression of an eGFP reporter gene under the control of an IFN-stimulated response element (ISRE) containing MxA promoter.; assay type: functional; settings: 30 µM
# [7] = biological target: T4, Tyrosyl-tRNA synthetase, putative (Trypanosoma cruzi (strain CL Brener)) (UniProt Q4DSP6); experiment: Trypanosoma cruzi tyrosyl tRNA synthetase (TcYRS) _High Tyrosine SOP; assay type: functional; settings: 30 µM; note: in the data most compounds retested in dose-response had high values
# T4 sequence (whole entry): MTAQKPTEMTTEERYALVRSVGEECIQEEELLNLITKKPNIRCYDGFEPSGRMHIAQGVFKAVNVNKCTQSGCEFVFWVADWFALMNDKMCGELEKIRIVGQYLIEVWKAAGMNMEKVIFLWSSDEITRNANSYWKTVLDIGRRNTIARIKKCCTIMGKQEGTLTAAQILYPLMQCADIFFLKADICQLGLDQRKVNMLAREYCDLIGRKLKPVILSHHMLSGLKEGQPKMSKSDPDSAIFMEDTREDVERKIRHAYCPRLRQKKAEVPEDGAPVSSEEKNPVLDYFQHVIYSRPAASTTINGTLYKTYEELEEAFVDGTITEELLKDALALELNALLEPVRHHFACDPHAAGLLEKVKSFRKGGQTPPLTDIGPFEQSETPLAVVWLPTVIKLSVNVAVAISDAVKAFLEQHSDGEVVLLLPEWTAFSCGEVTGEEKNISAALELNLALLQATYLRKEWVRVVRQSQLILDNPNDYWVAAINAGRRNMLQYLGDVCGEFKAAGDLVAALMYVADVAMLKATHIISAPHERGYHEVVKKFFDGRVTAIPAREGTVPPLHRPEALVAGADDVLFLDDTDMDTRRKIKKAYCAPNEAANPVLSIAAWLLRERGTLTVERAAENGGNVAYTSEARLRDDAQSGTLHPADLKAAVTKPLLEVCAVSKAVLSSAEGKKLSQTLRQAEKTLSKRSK
# [8] = biological target: T4, Tyrosyl-tRNA synthetase, putative (Trypanosoma cruzi (strain CL Brener)); experiment: Trypanosoma cruzi tyrosyl tRNA synthetase (TcYRS) SOP; assay type: functional; settings: 30 µM
# [9] = biological target: Chromo domain-containing protein 1 (Saccharomyces cerevisiae (strain ATCC 204508 / S288c) (Baker's yeast)) (UniProt P32657); experiment: ScCHD-1 Enzyme Inhibition Assay; assay type: functional; settings: 30 µM; note: in the data most compounds retested in dose-response had high values
# Chromo domain-containing protein 1 (Saccharomyces cerevisiae (strain ATCC 204508 / S288c) (Baker's yeast)), sequence (P32657 whole entry, the tested form may be a part): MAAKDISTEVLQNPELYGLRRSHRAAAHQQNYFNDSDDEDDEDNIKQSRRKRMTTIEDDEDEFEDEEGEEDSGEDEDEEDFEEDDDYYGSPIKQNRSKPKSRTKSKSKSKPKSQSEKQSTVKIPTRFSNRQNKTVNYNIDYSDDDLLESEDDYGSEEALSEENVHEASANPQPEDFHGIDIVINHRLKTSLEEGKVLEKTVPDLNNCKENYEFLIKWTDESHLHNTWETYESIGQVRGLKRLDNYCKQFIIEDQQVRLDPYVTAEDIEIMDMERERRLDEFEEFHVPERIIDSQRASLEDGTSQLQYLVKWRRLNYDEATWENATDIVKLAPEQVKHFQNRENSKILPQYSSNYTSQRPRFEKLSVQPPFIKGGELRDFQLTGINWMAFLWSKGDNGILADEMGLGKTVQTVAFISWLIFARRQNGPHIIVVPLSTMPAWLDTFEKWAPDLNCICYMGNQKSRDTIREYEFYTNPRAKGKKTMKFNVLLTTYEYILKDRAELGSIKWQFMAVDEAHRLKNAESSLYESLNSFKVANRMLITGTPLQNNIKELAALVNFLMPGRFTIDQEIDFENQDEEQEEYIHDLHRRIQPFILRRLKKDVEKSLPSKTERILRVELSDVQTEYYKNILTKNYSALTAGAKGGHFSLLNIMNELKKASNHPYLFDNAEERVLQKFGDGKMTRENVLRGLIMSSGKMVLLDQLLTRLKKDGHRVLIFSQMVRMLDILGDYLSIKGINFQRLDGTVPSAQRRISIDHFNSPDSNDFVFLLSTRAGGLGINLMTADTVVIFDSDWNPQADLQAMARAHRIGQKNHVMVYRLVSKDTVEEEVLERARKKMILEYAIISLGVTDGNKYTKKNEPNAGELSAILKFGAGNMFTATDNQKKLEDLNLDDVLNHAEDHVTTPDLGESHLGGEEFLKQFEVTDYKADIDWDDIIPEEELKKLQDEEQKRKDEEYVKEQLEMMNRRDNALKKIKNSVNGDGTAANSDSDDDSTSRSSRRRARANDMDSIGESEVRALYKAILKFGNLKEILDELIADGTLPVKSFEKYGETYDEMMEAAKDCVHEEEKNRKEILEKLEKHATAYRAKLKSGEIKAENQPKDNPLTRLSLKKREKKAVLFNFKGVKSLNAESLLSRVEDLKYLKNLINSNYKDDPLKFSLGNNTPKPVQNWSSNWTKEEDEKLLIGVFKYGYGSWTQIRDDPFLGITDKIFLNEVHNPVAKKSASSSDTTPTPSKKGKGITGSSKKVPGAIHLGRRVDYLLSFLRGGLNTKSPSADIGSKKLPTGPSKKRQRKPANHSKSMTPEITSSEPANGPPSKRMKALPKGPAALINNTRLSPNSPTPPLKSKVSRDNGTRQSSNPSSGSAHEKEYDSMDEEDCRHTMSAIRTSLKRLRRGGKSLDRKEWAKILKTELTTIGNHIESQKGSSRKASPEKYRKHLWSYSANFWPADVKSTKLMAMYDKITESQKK
SMILES,Percent Effect [1] [%],Percent Effect [2] [%],Percent Effect [3] [%],Percent Effect [4] [%],Percent Effect (Trypanosoma cruzi) [%],Percent Effect [5] [%],Percent Effect [6] [%],Percent Effect (Homo sapiens) [%],Percent Effect [7] [%],Percent Effect [8] [%],Percent Effect [9] [%]
CCn1cnnc1CNC(=O)NC(C)c1cccs1 (configuration not stated),-1.87,23.4,-0.473,11.3,1.5,-5.69,3.38,10.1,4.85,21.9,-8.5
CCc1ncnc2c1CCN(C(=O)N1CCCC1)CC2,-5.11,0,4.79,8.2,-2.7,-10.9,12.3,1.54,-3.12,-5,2.94
Cc1csc(N2CCN(Cc3ccccn3)CC2C)n1 (configuration not stated),-3.15,5.48,-20.3,-2.48,-2.74,0.909,13.3,19.9,9.68,12.5,-2.29
CSCCC(=O)N1CCCC1c1ccsc1 (configuration not stated),0.213,9.72,0.426,-10.9,-4.76,-1.32,18.8,30.2,4.21,0,103
CC(=O)N1CC[C@H]2OCC[C@@H](C(=O)N3CCCCO3)[C@@H]2C1,-2.31,12,-3.03,10.7,-1.97,-8.63,15,-4.45,4.23,12.8,-7.82
CCN(Cc1nc2c(cnn2C)c(=O)[nH]1)c1ccc(OC)c(OC)c1,-2.86,24.1,14.9,-0.321,0.513,-2.8,23.3,27,9.38,20.2,-22.5
Cc1cnc(N2C[C@H]3C[C@H](C(=O)N(C)C)[C@@H](C2)O3)nc1,-4.03,-5.33,5.45,-2.75,6.76,-46.1,1.54,-13.3,-1.04,0,-3.12
CC(C)N1CCC(Cc2cncc(-c3ccccc3C(=O)O)n2)CC1,-3.85,8,9.75,5.58,-4.13,0.699,4.32,13.7,5.32,8.97,-3.75
Cc1nnc2n1CCN(C(=O)c1cn(-c3ccccc3Cl)nn1)C2,-5.44,8.22,-1.29,1.29,0.992,-2.79,6.25,0.99,7.29,16.1,-2.71
c1nc2n(n1)CC(NCc1nc(-c3ccsc3)no1)CC2 (configuration not stated),-3.43,0,-5.33,-3.06,-1.02,-0.554,-5.92,4.74,2.97,6.1,7.25
CN(CC1(O)CCCN(CCC2CCCCC2)C1=O)C1CCOCC1 (configuration not stated),-5.39,10.7,-4.88,15.6,7.5,6.77,6.8,6.58,4.92,13.6,-3.45
O=C(Cc1ccc(-n2cccn2)cc1)N1CCCC(n2cccn2)C1 (configuration not stated),-9.35,10.4,-6.09,-18.3,11.5,-1.9,13.8,-3.32,6.67,11.8,-20
O=C(CCc1ccccc1)N1CCC(N2CCNC2=O)CC1,-4.14,7.79,3.48,-3.35,-4.6,1.47,6.06,15.5,3.81,14.1,-13.9
CCc1ccc(NS(=O)(=O)CC2=NC(=O)n3cccc3C2=O)cc1,1.25,-17.3,11.5,5.52,-0.786,-7.57,6.1,0.554,-8.47,-12.8,3.49
CCc1nnc2n1CCN(C(=O)c1csc(-c3cnn(C)c3)n1)C2,-4.14,12.5,-3.73,15.8,4.96,8.39,15.1,0.753,3.16,7.69,-5.68
CN(C)Cc1nn(C)c2c1CCN(S(=O)(=O)c1cccs1)C2,-0.0797,13,2.64,-2.7,1.48,3.23,5.57,14.8,8.47,8.97,-7.57
CN1CCCC1CNC(=O)CCCOc1ccc(F)cc1 (configuration not stated),-1.24,0,7.48,11.7,4.7,-3.83,0.835,-4.13,4.41,7.32,-3.92
